Consider eight compounds from PubChem BioAssay (NCI).

About 83,000 compounds went through this panel and 20% of them were active in at least one assay; those are over-represented in the sample as a whole.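 Each cell line was grown in a 96-well plate and treated with one concentration of compound for 48 hours. Values below 10 were considered active.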 Unmarked numbers belong to inactive results. Activity calls are given as the source filed them.

Test systems include SR leukemia; RPMI-8226 leukemia; OVCAR-8 ovarian; OVCAR-5 ovarian; OVCAR-4 ovarian; SK-OV-3 ovarian; IGROV1 ovarian; OVCAR-3 ovarian; HS 578T breast; NCI/ADR-RES ovarian; T-47D breast; BT-549 breast; MDA-MB-435 melanoma; SW-620 colon; MCF7 breast; HCT-116 colon; HCC-2998 colon; KM12 colon.
What all share (assay): NCI-60 one-dose screen, 48 h (100 = growth as untreated, 0 = no growth, -100 = all killed)
Common to all, as to settings: 10 µM unless noted

Turning to `CC(C)OC(=O)c1ccc2[nH]c(O)c(C(=Nc3ccc(N(C)C(=O)CN4CCN(C)CC4)cc3)c3ccccc3)c2c1`, the growth in the assay on SR leukemia is -20.3% (active); in the assay on RPMI-8226 leukemia, -28.9% (active); in the assay on OVCAR-8 ovarian, -37.4% (active); in the assay with OVCAR-5 ovarian it was -36.2% (active); with OVCAR-4 ovarian it was -72.3% (active); with SK-OV-3 ovarian, -81.6% (active). Also, the growth in the assay with IGROV1 ovarian is -39.2% (active); in the assay on OVCAR-3 ovarian it was -75.7% (active); with HS 578T breast it was -7.07% (active); in the assay with NCI/ADR-RES ovarian it was 38.4%; in the assay with T-47D breast, -47.7% (active); with BT-549 breast, -78.8% (active). Further, the growth in the assay with MDA-MB-435 melanoma was -92.6% (active); in the assay on SW-620 colon, -64.6% (active); in the assay with MCF7 breast, -65.5% (active); in the assay with HCT-116 colon, -47.9% (active); in the assay on HCC-2998 colon, -84.2% (active); in the assay on KM12 colon it was -43.2% (active).
With `C1=C(N2CCCC2)CCC1`, the growth was 112% with SR leukemia; 95.4% with RPMI-8226 leukemia; 104% in the assay on OVCAR-8 ovarian; 86.2% in the assay with OVCAR-5 ovarian; 98.8% in the assay on OVCAR-4 ovarian; 131% in the assay with SK-OV-3 ovarian. For the same compound, the growth was 108% in the assay with IGROV1 ovarian; 106% in the assay on OVCAR-3 ovarian; 102% in the assay on HS 578T breast; 104% with NCI/ADR-RES ovarian; 104% in the assay with T-47D breast; 113% in the assay with BT-549 breast. Moreover, the growth is 95.1% in the assay with MDA-MB-435 melanoma; 101% in the assay with SW-620 colon; 91% with MCF7 breast; 102% in the assay with HCT-116 colon; 110% with HCC-2998 colon; 109% in the assay on KM12 colon.
For `COc1ccc2cc(C(=O)c3coc4ccc(O)cc34)ccc2c1`, the growth in the assay on SR leukemia is 78.9%; in the assay on RPMI-8226 leukemia, 91.5%; in the assay with OVCAR-8 ovarian it was 106%; in the assay on OVCAR-5 ovarian, 103%; in the assay on OVCAR-4 ovarian, 97.6%; with SK-OV-3 ovarian, 77.2%. The growth in the assay on IGROV1 ovarian was 85.2%; in the assay on OVCAR-3 ovarian, 100%; in the assay on HS 578T breast it was 112%; in the assay on NCI/ADR-RES ovarian it was 99.8%; in the assay with T-47D breast it was 84.2%; in the assay on BT-549 breast, 94.2%. Further, the growth was 104% in the assay on MDA-MB-435 melanoma; 116% in the assay with SW-620 colon; 37.5% in the assay on MCF7 breast; 94% in the assay with HCT-116 colon; 103% in the assay on HCC-2998 colon; 90.3% in the assay with KM12 colon.
In the case of `COc1cc(-n2cc(-c3cc(O)c(C/C=C(\C)CCC=C(C)C)c(O)c3)nn2)cc2c1O[C@]1(C)CC[C@@H](O)C(C)(C)[C@H]1C2`, the growth is 4.49% (active) with SR leukemia; -17.8% (active) in the assay on RPMI-8226 leukemia; 16.4% in the assay with OVCAR-8 ovarian; 29.6% in the assay on OVCAR-5 ovarian; 37.9% in the assay with OVCAR-4 ovarian; 34.8% in the assay with SK-OV-3 ovarian. In addition, the growth in the assay on IGROV1 ovarian was 23.8%; in the assay with OVCAR-3 ovarian, -19.6% (active); in the assay with HS 578T breast it was 19.6%; in the assay with NCI/ADR-RES ovarian, 17.3%; with T-47D breast, 5.7% (active); with BT-549 breast, 29%. Moreover, the growth in the assay with MDA-MB-435 melanoma was 16.6%; with SW-620 colon, 11.7%; with MCF7 breast, 7.25% (active); in the assay on HCT-116 colon, 8.36% (active); with HCC-2998 colon it was 10.2%; in the assay on KM12 colon, 15.9%.
As to `C#Cc1cccc(Nc2ncnc3ccc(-c4cncc(NS(C)(=O)=O)c4)cc23)c1`, the growth in the assay with SR leukemia is 7.86% (active); with RPMI-8226 leukemia it was 26.3%; in the assay with OVCAR-8 ovarian, 37.1%; with OVCAR-5 ovarian it was 21.9%; in the assay on OVCAR-4 ovarian it was 52.1%; in the assay on SK-OV-3 ovarian it was 0.85% (active). The growth in the assay on IGROV1 ovarian was -12.4% (active); in the assay on OVCAR-3 ovarian, 7.33% (active); with HS 578T breast it was 6.13% (active); in the assay with NCI/ADR-RES ovarian, 78.3%; with T-47D breast, -5.8% (active); in the assay on BT-549 breast it was 19.2%. Besides, the growth in the assay with MDA-MB-435 melanoma was 44.8%; in the assay with SW-620 colon it was 31.1%; in the assay on MCF7 breast, 10.9%; in the assay on HCT-116 colon, 11%; in the assay with HCC-2998 colon, 45.5%; with KM12 colon it was 36.1%.
As to `C=C1C(=O)O[C@H]2[C@H]1CC/C(COC(=O)NCc1cc[nH]c1)=C\CC[C@@]1(C)O[C@@H]21`, the growth in the assay with SR leukemia was 4.94% (active); with RPMI-8226 leukemia, 30.2%; in the assay with OVCAR-8 ovarian, 70.8%; with OVCAR-5 ovarian, 50.5%; in the assay on OVCAR-4 ovarian it was 57.1%; with SK-OV-3 ovarian, 75.7%. The growth was 15.5% with IGROV1 ovarian; 16.6% with OVCAR-3 ovarian; 63% with HS 578T breast; 90.6% in the assay on NCI/ADR-RES ovarian; 69.5% in the assay with T-47D breast; 55.6% with BT-549 breast. The growth in the assay with MDA-MB-435 melanoma was 34.2%; in the assay on SW-620 colon, 21.6%; in the assay with MCF7 breast it was 34.8%; with HCT-116 colon it was 36.1%; with HCC-2998 colon, 95%; with KM12 colon it was 78.2%.
With `COc1ccc(/C=C2\COc3ccc(O)cc3C2=O)c(OC)c1OC`, the growth in the assay with SR leukemia is 16.5%; in the assay with RPMI-8226 leukemia, 8.76% (active); with OVCAR-8 ovarian, 67%; in the assay on OVCAR-5 ovarian, 95.8%; in the assay on OVCAR-4 ovarian, 79.3%; in the assay on SK-OV-3 ovarian, 112%. The growth with IGROV1 ovarian is 91.3%; in the assay with OVCAR-3 ovarian, 57.2%; in the assay with HS 578T breast it was 78%; with NCI/ADR-RES ovarian, 55.1%; with T-47D breast it was 64.7%; with BT-549 breast it was 72.3%. Moreover, the growth is 24.9% with MDA-MB-435 melanoma; 38.9% in the assay with SW-620 colon; 24.5% with MCF7 breast; 70.8% in the assay on HCT-116 colon; 86.4% with HCC-2998 colon; 44.3% in the assay with KM12 colon.
For the compound `Cc1c(-c2nc3ccc(F)cc3c(=O)[nH]2)c2ccccc2n1C`, the growth was 11.3% in the assay on SR leukemia; 40.9% in the assay on RPMI-8226 leukemia; 46.9% with OVCAR-8 ovarian; 79.4% in the assay with OVCAR-5 ovarian; 59.4% in the assay on OVCAR-4 ovarian; 43.2% in the assay with SK-OV-3 ovarian. Besides, the growth in the assay on IGROV1 ovarian was 38.9%; in the assay on OVCAR-3 ovarian it was 10.3%; in the assay on HS 578T breast, 3.2% (active); with NCI/ADR-RES ovarian, 21.9%; with T-47D breast, 36.1%; with BT-549 breast, 43.8%. Moreover, the growth with MDA-MB-435 melanoma was -38.8% (active); in the assay with SW-620 colon, 16.1%; in the assay on MCF7 breast, 19.1%; in the assay on HCT-116 colon, 25.1%; in the assay with HCC-2998 colon it was 53%; in the assay on KM12 colon it was 22%.
